Compound activity (PubChem BioAssay)
ELG1 repair inh: inhibitors of ELG1-dependent DNA repair in HEK293T cells; HEK293T ELG1-luciferase reporter, luminescence, 16 h; DNA damage induced by 5-fluorouridine; Potency, µM (series often up to 46.1 µM), inactives show top-dose activity change, negative = inhibition, actives largely listed as inhibitors; 2.3% of 330,000 active; note: % is set by controls: 0 for no effect and ±100 for the full control effect; nearly all actives have a fitted effect of over 55% in size
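Step one: seed 2,000 cells per well. Step two: pin-transfer compound or DMSO alongside 5-fluorouridine. Step three: incubate 16 hr, 37 °C, 5% CO2. Step four: add ONE-Glo, wait 30 min, read luminescence.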
Rab9 promoter act: activators of Rab9 promoter. 2.8% of 320,000 active. Huh7 Rab9 promoter-luciferase reporter, luminescence, 24 h. Potency, µM (series often up to 9.22 µM), for the others: top-dose activation, negative = inhibition, usual class: activators; note: % of control where 0% means no effect; nearly all actives have a fitted effect of over 60% in size
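Huh7 cells stably carrying a Rab9 promoter-luciferase reporter, 1500 cells per well in OP-MEM I with 10% FBS, treated with compound 24 hours at 37C. Luciferase activity read by luminescence after 10 minutes with Amplite reagent.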
NPC1 prom act: activators of NPC1 promoter. 2.4% of 320,000 active. Potency, µM (highest dose often 9.22 µM), without a hit: top-dose activation, hits mostly activators. Huh7 NPC1 promoter luciferase reporter, 24 h; note: % of control where 0% means no effect; nearly all actives have a fitted effect of over 60% in size
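Luminescence from an NPC1 promoter-driven luciferase reporter in stably transfected Huh7 cells was measured after 24 h compound treatment at 37 °C, followed by 10 min ambient incubation with luciferase detection reagent.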
SMN2 splice enh: SMN2 splice variant enhancement; 2.8% of 210,000 active; HEK293 SMN2-luciferase splicing reporter, luminescence, 30-36 h; Potency, µM (series often up to 46.1 µM), without a hit: at the top dose activity change, positive = activation, usual class: activators; note: % of control where 0% means no effect; nearly all actives have a fitted effect of over 55% in size
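HEK293 cells carry an SMN2 minigene-luciferase reporter in which exon 7 inclusion puts luciferase in frame. Cells were seeded at 2000 cells/well, attached for 10-12 hours, then exposed to compounds for 30-36 hours at 37C before ONE-Glo luminescence.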
ELG1 genotoxic: inducers of genotoxicity in HEK293T ELG1-luciferase cells. HEK293T ELG1-luciferase reporter, luminescence, 16 h. Potency, µM (doses to about 46 µM), inactives show at the highest dose activity change, positive = activation, usual class: activators. 1.3% of 330,000 active. AID 504466; note: % of control where 0% means no effect; nearly all actives have a fitted effect of over 60% in size
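Genotoxicity was scored as increased ELG1-luciferase reporter signal, measured by ONE-Glo luminescence (30 min, room temperature). Compound or vehicle exposure of the HEK293T reporter cells lasted 16 hr at 37°C.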
FLuc counter: inhibits or activates purified firefly luciferase, miR-21 counter-screen | 6.9% of 360,000 active | AID 588342 | purified FLuc, Km substrates, luminescence inhibition | Potency, µM (highest dose often 57.5 µM), for the others: at the highest dose activity change, negative = inhibition, actives largely listed as inhibitors;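 note: plate controls were vehicle for no effect and reference inhibitor for full effect; nearly all actives have a fitted effect of over 55% in size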
Target sequence (P08659 whole entry, looked up): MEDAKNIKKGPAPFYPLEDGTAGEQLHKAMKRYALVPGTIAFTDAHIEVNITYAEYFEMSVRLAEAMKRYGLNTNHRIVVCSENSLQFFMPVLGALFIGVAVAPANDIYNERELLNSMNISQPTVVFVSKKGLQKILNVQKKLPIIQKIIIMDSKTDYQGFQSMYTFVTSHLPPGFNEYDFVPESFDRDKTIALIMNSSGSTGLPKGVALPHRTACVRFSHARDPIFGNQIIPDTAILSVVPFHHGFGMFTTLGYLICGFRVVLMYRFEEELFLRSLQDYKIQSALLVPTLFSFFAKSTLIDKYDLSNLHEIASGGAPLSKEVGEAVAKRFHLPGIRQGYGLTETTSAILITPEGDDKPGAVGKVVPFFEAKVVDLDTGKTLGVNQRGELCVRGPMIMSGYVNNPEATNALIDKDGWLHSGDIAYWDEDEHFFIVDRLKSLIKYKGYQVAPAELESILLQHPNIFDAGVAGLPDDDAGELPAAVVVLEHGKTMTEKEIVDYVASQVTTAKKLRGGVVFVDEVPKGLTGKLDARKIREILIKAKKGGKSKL
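Biochemical qHTS of compounds, final roughly 60 µM downward over six points, against 10 nM purified firefly luciferase using Km concentrations of substrates (10 uM D-luciferin, 10 uM ATP) in Tris acetate pH 7.5 buffer; luminescence output.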
An asterisk follows results filed as active; ? = inconclusive; . = no result shown; [ ] = another dose, or the depositor's remark. This is a sample that favours compounds with a hit; in the whole collection about 9.4% have one here. Calls come from the whole dose curve; as a rule, active = well fitted curve in the direction sought with a large enough effect; inconclusive = small, poorly fitted or top-dose-only effect, or another doubt; inactive = no such curve, though single readings can be large; an effect the other way counts as inactive or inconclusive. Potency is the fitted concentration of half-maximal effect.

SMILES | ELG1 repair inh | Rab9 promoter act | NPC1 prom act | SMN2 splice enh | ELG1 genotoxic | FLuc counter
C/C(=N/NC(=O)c1ccc(Br)o1)c1cccc(NC(=O)c2ccc(F)cc2)c1 | ? | 3.4% | -2.5% | . | -8.9% | 10.7µM*
C=CCn1cnc2c(c1=O)c1nc3ccccc3nc1n2/N=C/c1cccc(OC)c1 | 20.6µM* | -6.8% | -5.4% | 22.1% | -7.6% | -2.3%
CN(Cc1nc(-c2ccccc2)no1)C1CCOCC1 | ? | ? | 2.51µM* | . | ? | 16.9µM*
CC(=O)NCCC(=O)N1CCCC(CNC(=O)c2ccc(-c3ccccc3)cc2)C1 (stereo not drawn) | ? | 10.6% | -3.6% | -3.1% | 8.5% | 15.1µM*
CCS(=O)(=O)c1ccc2oc(Nc3ccc(OC)cc3)nc2c1 | 13.7% | 24.6% | 16.5% | 2.9% | 10.0% | ?
Cc1ccc(NC(=O)Nc2ccon2)cc1 | ? | ? | 25.3% | . | 14.1% | ?
c1ccc2c(c1)nc(NCCN1CCOCC1)c1nncn12 | ? | -0.6% | 1.3% | ? | 3.4% | 0.4%
CNc1ncnc2c1cnn2-c1ccc(C)c(C)c1 | . | . | . | . | . | 10.7µM*
Cc1cc(C)c2cc(CN(CCO)C(=O)Nc3ccc(Cl)cc3)c(=O)[nH]c2c1 | 18.4µM* | -5.8% | 1.3% | ? | 0.2% | 0.7%
CCOc1ccc(C2CC(=O)N(c3cccc(F)c3)C3=C2C(=O)OC3)cc1 (stereo not drawn) | . | . | . | 2.7% | . | -0.2%
COc1ccc(-c2csc(NC(=O)c3ccccc3S(C)(=O)=O)n2)cc1 | ? | 6.2% | -0.2% | -13.5% | -10.3% | ?
COc1ccc(-c2nc3c(Br)c(N)c(Br)cc3o2)cc1 | 4.8% | ? | 3.16µM* | -17.6% | 2.9% | 1.35µM*
CCc1ccc2oc(-c3cc(N)cc(C)c3O)nc2c1 | ? | ? | 6.3% | ? | ? | ?
C/C(=N/O)c1ccccn1 | -5.3% | -3.3% | 2.1% | 7.4% | -2.4% | -0.1%
COc1ccccc1C1NC(=O)c2n[nH]c(-c3cccs3)c21 (stereo not drawn) | . | . | . | -3.6% | . | -13.0%
CCS(=O)(=O)c1ccc2oc(Nc3cccc(OC)c3)nc2c1 | ? | ? | 9.6% | 17.0% | 7.1% | 16.9µM*
COc1cc(-c2noc(-c3cc4cc(F)ccc4oc3=O)n2)cc(OC)c1OC | . | . | . | . | . | 2.3%
CCc1ccc2oc(-c3cccc(NC(=O)c4cc5ccccc5o4)c3)nc2c1 | . | . | . | ? | . | 2.39µM*
CCOc1cccc2cc(-c3nc(-c4ccccc4C)no3)c(=O)oc12 | . | . | . | . | . | 0.536µM*
COc1cc(NC(=O)CN2CCN(c3ccccc3O)CC2)c(C)cc1[N+](=O)[O-] | 20.6µM* | -0.7% | 0.9% | ? | -5.4% | -2.5%
COc1cc(NC(=O)CC(c2ccc(C)cc2)N2Cc3ccccc3C2=O)cc(OC)c1 (stereo not drawn) | . | . | . | . | . | 4.2%
CCOc1cccc(C(=O)N/N=C/c2ccoc2)c1 | ? | 0.7% | -3.7% | . | ? | 13.5µM*
c1cc(-c2noc(CCC3CCCC3)n2)ccn1 | ? | 11.2% | 12.0% | ? | ? | ?
COc1ccccc1NC(=O)Cn1cc(S(=O)(=O)Cc2ccccc2)c2ccccc21 | . | . | . | . | . | -2.8%
O=C(O)C[C@H](S)C(=O)O | . | . | . | 7.3%[9.22 µM] | . | .
SMILES | ELG1 repair inh | Rab9 promoter act | NPC1 prom act | SMN2 splice enh | ELG1 genotoxic | FLuc counter
CCOC(=O)c1c(-c2ccc(Br)cc2)csc1NC(=O)c1ccc(C(C)(C)C)cc1 | . | . | . | 2.1% | . | -4.3%
O=C(NCC1CCCO1)c1cc(-c2ccc(F)cc2)no1 (stereo not drawn) | ? | 3.16µM* | 22.8% | . | ? | ?
COC(=O)c1sccc1N/N=C/c1cccc(Oc2ccccc2)c1 | ? | 2.24µM* | 3.16µM* | ? | 2.31µM* | 1.9µM*
O=C(O)c1oc(C(=O)O)c(C(=O)O)c1C(=O)O | . | . | . | -0.6%[9.22 µM] | . | .
O=C(N/N=C/c1ccccn1)c1ccc(Br)cc1 | ? | ? | ? | 9.3% | ? | 10.7µM*
CCOC(=O)c1ccc(Nc2ncnc3c2cnn3C)cc1 | -7.2% | 2.7% | 1.8% | . | 11.5% | -13.8%
CCOc1ccc2nc(SCc3ccc(OC)cc3)sc2c1 | ? | 7.7% | 5.7% | -20.7% | 0.5% | 13.5µM*
COc1ccc(-c2ccc(CNc3ccc4[nH]c(=O)[nH]c4c3)o2)cc1Cl | . | . | . | . | . | -5.0%
COCCCNc1nc(NCc2ccccc2OC)c2cnn(C)c2n1 | . | . | . | . | . | -7.5%
CCOc1ccc2nc(SCC(=O)c3ccccc3)sc2c1 | ? | 28.6% | 16.0% | 16.1% | 18.4µM* | 15.1µM*
CCOc1ccc(-n2c(=O)c3c(C)c(C)sc3n(Cc3c(F)cccc3Cl)c2=O)cc1 | . | . | . | -5.5% | . | -0.3%
NCC1CCC(N)C(O[C@@H]2C(O)[C@H](O[C@H]3OC(CO)C(O)C(N)C3O)[C@@H](N)C[C@H]2N)O1 (stereo partly drawn) | . | . | . | -2.5% | . | .
O=C(CSc1nnc(Nc2ccccc2)s1)NN1C(=O)NC2(CCCCC2)C1=O | 0.5% | -6.0% | 3.0% | -5.8% | 0.8% | 19µM*
COCCn1c(SCC(=O)c2ccc(F)cc2)nc2cc(C(=O)NC3CCCC3)ccc2c1=O | . | . | . | . | . | -0.7%
O=CN(/C=C1\Sc2ccccc2C1=O)Cc1ccccc1 | ? | 17.6% | 10.0% | -4.0% | ? | 10.7µM*
O=C(Cc1ccc(-c2ccccc2)cc1)Nc1ncccc1O | ? | ? | ? | . | ? | 15.1µM*
COC(=O)c1[nH]c2cc(C)ccc2c1NC(=O)CN1CCN(c2ccccc2OC)CC1 | 20.6µM* | -16.1% | -5.1% | ? | -45.4% | -2.3%
CCn1cc2nc(SCc3cccc(C(F)(F)F)c3)n(Cc3ccc(OC)cc3)c(=O)c2n1 | . | . | . | . | . | -13.5%
Cc1ccccc1/C=N/N1CCN(c2ccccc2)CC1 | ? | 16.7% | 21.1% | ? | 16.6% | 16.9µM*
O=C(COC(=O)c1cccnc1Cl)c1ccccc1 | ? | 2.5% | 12.9% | 15.2% | ? | 2.69µM*
Cc1ccc(NS(=O)(=O)c2cc(NC(=O)c3ccc4c(c3)NC(=O)CS4)ccc2C)c(C)c1 | 18.3µM* | -8.1% | -6.8% | -42.0% | -26.4% | -17.1%
